Compound activity as filed in PubChem BioAssay.
Sfp inh: blocks B. subtilis Sfp PPTase activity. actives 3.5% (n = 310,000). Biochemical Sfp PPTase activity, qHTS. Q9F4F7. AID 1490. Potency, µM, inactives show largest response in the series, negative = inhibition, actives largely listed as inhibitors;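 also: the enzyme is Sfp with the accession as filed and its product quenches rhodamine fluorescence; 0% = enzyme reaction without inhibitor and -100% = no enzyme wells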
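Compounds were incubated with enzyme (final 15 nM) for 15 min at room temperature before substrate addition started the reaction. Fluorescence at 525 nm excitation, 598 nm emission was recorded immediately and after 30 minutes.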
G9a block: blocks human histone lysine methyltransferase G9a; Q96KQ7; G9a H3K9 monomethylation, AlphaScreen, 2 h; Potency, µM (top dose mostly 102 µM), for inactives: at the top dose activity, negative = inhibition, usual class: inhibitors; actives 8.8% (n = 350,000); also: % is scaled to controls: 0 for no effect and ±100 for the full control effect; nearly all actives have a fitted effect of over 75% in size
Target sequence (Q96KQ7 913-1193 limits assumed): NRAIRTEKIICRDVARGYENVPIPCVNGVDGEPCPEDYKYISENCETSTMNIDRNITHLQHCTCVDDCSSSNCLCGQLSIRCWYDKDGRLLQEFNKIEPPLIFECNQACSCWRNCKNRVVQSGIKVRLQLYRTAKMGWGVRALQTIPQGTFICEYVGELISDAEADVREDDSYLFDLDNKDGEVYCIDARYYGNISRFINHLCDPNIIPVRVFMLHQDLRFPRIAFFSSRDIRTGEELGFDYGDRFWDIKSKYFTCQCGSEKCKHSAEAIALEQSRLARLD
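Step 1: enzyme (final 20 nM) with compound, 15 min RT. Step 2: substrate peptide 500 nM and SAM 20 uM, 2 h RT. Step 3: anti-H3K9me1 antibody and AlphaScreen beads, 10 min, then plate read.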
PLK1 PBD inh: blocks phosphopeptide binding to human PLK1 polo-box domain; P53350; Plk1 PBD binding of FITC phosphopeptide, fluorescence polarization; Potency, µM, for inactives: max response, negative = inhibition, usual class: inhibitors; actives 2.8% (n = 360,000); AID 720504; also: series mostly up to about 57 µM; % is scaled to controls: 0 for no effect and ±100 for the full control effect; nearly all actives have a fitted effect of over 65% in size
JMJD2A Tudor: JMJD2A Tudor domain (human) inhibition | O75164 | AlphaScreen JMJD2A-Tudor / H3K4me3 peptide binding | Potency, µM (doses to about 114 µM), inactives show top-dose activity change, negative = inhibition, usual class: inhibitors | actives 4.4% (n = 390,000) | AID 504339; also: % is scaled to controls: 0 for no effect and ±100 for the full control effect; nearly all actives have a fitted effect of over 50% in size
HP1b binding inh: blocks HP1-beta chromodomain binding to methylated histone tails | actives 0.56% (n = 390,000) | Potency, µM (titrated, usually from 114 µM), for inactives: top-dose activity change, negative = inhibition, hits mostly inhibitors | AID 540317 | P83916 | AlphaScreen HP1-beta / biotin-H3K9me3 peptide binding; also: nearly all actives have a fitted effect of over 70% in size
Target sequence (P83916 whole entry, looked up): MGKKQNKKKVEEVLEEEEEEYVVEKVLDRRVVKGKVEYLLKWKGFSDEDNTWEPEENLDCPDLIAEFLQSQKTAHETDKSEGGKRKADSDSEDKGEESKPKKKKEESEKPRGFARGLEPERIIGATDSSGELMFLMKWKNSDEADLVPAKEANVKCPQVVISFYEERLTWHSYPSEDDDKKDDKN
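AlphaScreen: HP1-beta (50 nM) preformed 30 min with biotin-H3(1-18)K9me3 peptide (50 nM) in PBS pH 7.4, 0.01% Tween-20. Compound added for 30 min at RT, then streptavidin donor/nickel chelate acceptor beads (10 ug/mL) for 30 min.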
BAZ2B inh: blocks human BAZ2B; AlphaScreen BAZ2B-H3K14Ac peptide displacement; Q9UIF8; Potency, µM (doses to about 114 µM), inactives show at the highest dose activity change, negative = inhibition, usual class: inhibitors; actives 4.4% (n = 360,000); also: % is scaled to controls: 0 for no effect and ±100 for the full control effect; nearly all actives have a fitted effect of over 60% in size
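AlphaScreen displacement of biotin-H3(5-23)K14Ac peptide (50 nM final) from BAZ2B (50 nM final) in PBS pH 7.4, 0.01% Tween-20; complex preformed 30 min RT, then compounds (top 110 uM) 30 min RT, beads 20 min dark.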
* marks the source's active call; other numbers are inactive results; ? = inconclusive; / = no result shown; [ ] = dose if it differs, or a comment. Shown are actives, neighbours in structure and some others; about 12% of the full set was active somewhere. Calls follow the shape of the dose curve; as a rule, active = well fitted curve in the direction sought with a large enough effect; inconclusive = small, poorly fitted or top-dose-only effect, or another doubt; inactive = no such curve, though single readings can be large; an effect the other way counts as inactive or inconclusive. Potency is read from the fitted curve at half-maximal effect.

SMILES	Sfp inh	G9a block	PLK1 PBD inh	JMJD2A Tudor	HP1b binding inh	BAZ2B inh
O=C(O)c1cccc(-n2cccc2/C=C2\NC(=O)N(Cc3ccc(F)cc3)C2=O)c1	-24.6%	22.4µM*	?	56.2µM*	79.4µM*	50.1µM*
COc1ccc(-c2nc3cnc(N(C)C)nc3n(CCc3ccccc3)c2=O)cc1	10.9%	14.3%[12.7 µM]	/	/	/	/
CC(C)(C)c1ccc(OCC(=O)Nc2c(C(=O)c3ccc(F)cc3)oc3ccccc23)cc1	/	7.8%[59 µM]	/	19.6%	55.5%	0.0%
Cc1c2ccccc2cc[n+]1CCCS(=O)(=O)[O-]	20.3%	-26.7%	-4.9%	-0.7%	37.7%	-26.0%
CCc1nc(N2CCN(Cc3ccc4c(c3)OCO4)CC2)c2oc3ccccc3c2n1	35.5µM*	?	-3.5%	?	?	70.8µM*
CC[N+]1(C)CC2CCC(C)(C1)C2(C)C (stereo not given)	-12.1%	?	-10.9%	31.6µM*	-7.6%	-2.1%
CCN1C(=O)/C(=C\c2cccc(OC(=O)c3ccco3)c2)SC1=S	7.2%	-8.6%	-16.7%	?	?	0.8%
O=C(NCc1ccccc1)NC1(C(=O)N2CCN(c3ncccn3)CC2)CCCCC1	12.4%	-25.8%	26.7µM*	-17.6%[11.4 µM]	-11.9%	-1.0%
COC(=O)COc1ccc(-c2nccc(-c3ccc(Br)cc3)n2)cc1	16.8%	6.3%	9.47µM*	15.8µM*	9.5%	4.1%
O=C(CSc1ccc(-c2ccccn2)nn1)NCc1ccc(F)cc1	-2.4%	-15.6%	-13.0%	7.94µM*	11.6%	3.16µM*
CCc1nc(Nc2ccccc2OC)c2oc3ccccc3c2n1	-21.4%	50.1µM*	-3.3%	3.7%	56.0%	-2.7%
O=C(Nc1nc(-c2ccccn2)cs1)c1ccc(Br)s1	11.8%	50.1µM*	-3.1%	?	23.1%	35.5µM*
COc1ccccc1OCC(=O)NCCC1=CCCCC1	19.0%	13.2%[59 µM]	-0.6%	4.9%	43.8%	8.1%
COc1ccc(Cl)cc1NC(=O)C/C(C)=N/NC(=O)c1ccc(O)cc1	11.3%	70.8µM*	-9.3%	-12.2%	30.4%	-28.1%
COc1cc(OC)cc(C(=O)Nc2ccc(NC(=O)c3ccco3)c(C)c2)c1	11.2%	50.1µM*	-18.5%	-17.6%	-0.4%	-26.0%
CC(=O)NC(C)(c1ccccc1)c1nc(-c2cccc3cccnc23)cs1 (stereo not given)	/	/	-2.5%	/	/	/
COCCn1c(=S)[nH]c2cc(C(=O)N3CC(C)CC(C)C3)ccc2c1=O (stereo not given)	-7.8%	-3.4%	-15.0%	-11.0%	41.8%	-31.1%
CC1=CCC(C(=O)O)C(C(=O)NC2CCCCC2)C1 (stereo not given)	8.5%	31.6µM*	18.9µM*	56.2µM*	?	50.1µM*
Cc1nc2cnc(N3CCN(C)CC3)nc2n(-c2ccccc2)c1=O	19.9%	9.4%[0.501 µM]	/	/	/	/
FC(F)(F)c1cccc(N2CCN(CC3CC=CCC3)CC2)c1 (stereo not given)	-15.6%	-9.4%[59 µM]	-0.5%	21.2%	108.7%	3.5%
O=C(Nc1ccccc1)C(CCCCN1C(=O)c2ccccc2C1=O)N1C(=O)c2ccccc2C1=O (stereo not given)	/	/	-0.9%	-22.9%	7.4%	/
COc1ccc(C)cc1NC(=O)CNC(=O)[C@@H]1Cc2ccccc2CN1	-2.9%	44.7µM*	-5.8%	-12.0%	29.2%	-5.7%[57.1 µM]
Cc1[nH]c(-c2ccco2)nc1C(=O)O	79.4µM*	20µM*	-4.8%	10µM*	0.6%	?
CC(=O)CCc1ccc(OCCCCn2cncn2)cc1	-5.7%	?	-19.4%	-7.0%	70.0%	-8.0%
CCOC(=O)C1C(=O)CC(C)(O)C(C(=O)OCC)C1c1cccs1 (stereo not given)	16.7%	11.9%[12.7 µM]	-0.9%	-13.5%	18.0%	?
